Hit rate of the full screen: of about 360,000 compounds, about 1,800 (0.5%) were called active.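 How the source made its calls: active means mean inhibition of at least 75% with every replicate also reaching 75%; inconclusive means mean inhibition at least 75% but some replicate below; inactive means mean inhibition below 75%.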 Only a selection was taken, and actives are over-represented in it overall.
Assay: reduction of Shn3 3'UTR firefly luciferase signal, primary screen, Schnurri-3 inhibitor project, cell-based, Clone20 osteoblasts, set 2 (AID 588674);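 further: 0% = median of neutral control wells and 100% = pilot-screen positive control compound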
Conditions: Clone20 osteoblast Shn3 3'UTR firefly luciferase, 24 h; at 12.5 µM; hits give high values

SMILES	inhibition
Cc1ccc(Cc2c(-c3ccco3)nc3ccc(Cl)cn23)cc1	2.12% (inactive)
Oc1ccc2ccccc2c1N=Nc1nccs1	93.2% (active)
Cc1ccc(C)c(N2CCN(C(=O)CCCCCn3c(=S)[nH]c4ccc(N5CCOCC5)cc4c3=O)CC2)c1	87.2% (active)
Oc1c(CN2CCN(c3ccc(F)cc3)CC2)cc(Cl)c2cccnc12	83.5% (active)
CCOc1c(Nc2cccc(Cl)c2)c(=O)c1=O	-16.6% (inactive)
COc1ccc(CCNc2cc(N3CCN(C(=O)c4ccccc4OC)CC3)ccc2[N+](=O)[O-])cc1OC	88.7% (active)
CCOC(=O)c1cc(-c2ccccc2C)n(Cc2cc(C)no2)n1	4.57% (inactive)
COc1ccccc1C(=O)NC(=S)Nc1ccc(N2CCOCC2)cc1	-4.89% (inactive)
c1ccc(-c2nccc(-c3ccc(-n4cnc5ccccc54)cc3)n2)nc1	11.2% (inactive)
C/C(CC1CC(C)(C)OC1=O)=N/Nc1nc(-c2ccccc2)cs1 (stereo unspecified)	-73.7% (inactive)
CN(CC(=O)NCc1ccncc1)S(=O)(=O)c1ccc(Br)cc1	7.05% (inactive)
O=C(Nc1cc2c3c(c1)C1CCCC1CN3CC1CCCC21)c1ccc([N+](=O)[O-])cc1 (stereo unspecified)	88.9% (active)
Cc1ccccc1N1CCN(CCCN2C(=O)C3CCCCN3C2=O)CC1 (stereo unspecified)	2.03% (inactive)
O=C(NCCc1ccccc1)c1cccc(NC(=O)c2ccccc2)c1	-14.5% (inactive)
CN(CC1CCCO1)S(=O)(=O)c1ccc(C(=O)Nc2ccc([N+](=O)[O-])cc2)cc1 (stereo unspecified)	39.9% (inactive)
COc1cccc(CN(C)CC(=O)Nc2sc3c(c2C#N)CCC3)c1	-22.6% (inactive)
Clc1ccc(Cl)c(Oc2ccc(Oc3nc(Cl)ccc3Cl)cc2)n1	-2.29% (inactive)
C=C1C(=O)[C@]23C[C@H]1CCC2[C@@]1(C)C(C[C@@H]3O)[C@](C)(C(=O)O)CC[C@@H]1O (stereo partly specified)	29.4% (inactive)
CCCCC(=O)NC(c1ccc(OC)c(OC)c1)c1ccc2cccnc2c1O (stereo unspecified)	87.9% (active)
CC(=NNC(=S)N1CCCCCC1)c1ccccn1	95.3% (active)
CCS(=O)(=O)Nc1ccc(C(=O)NCCSc2ccccc2)cc1	-6.43% (inactive)
CC(C)OC(=O)c1ccc(NCc2cc(O)ccc2O)cc1Cl	95.7% (active)
CN(CCO)S(=O)(=O)c1ccc2c(c1)C(=O)c1cc(S(=O)(=O)N(C)CCO)ccc1-2	16.6% (inactive)

SMILES	inhibition
Cn1c(=O)c2c(nc(NCCNC(=O)c3ccco3)n2Cc2ccccc2F)n(C)c1=O	12.8% (inactive)
NC(=O)CSc1nnc(NC(=O)c2ccc(Br)o2)s1	-19.4% (inactive)
O=C(OC12CC3CC(CC(C3)C1)C2)c1ccc(NCc2cc(O)ccc2O)cc1	98.1% (active)
CN(C)CCNC(=O)c1ccc(Cl)c2cc3ccccc3nc12	94.1% (active)
O=C1/C(=C\c2ccc([N+](=O)[O-])cc2)CS(=O)(=O)C/C1=C/c1ccc([N+](=O)[O-])cc1	96.5% (active)
COc1ccc(NC(=O)C2Cc3c(-c4cccc(NC(C)=O)c4)ccnc3O2)cc1OC (stereo unspecified)	47.1% (inactive)
COc1cncc(-c2cnc3sc(NCCc4ccccn4)nn23)c1	21.9% (inactive)
COC(c1ccccc1)(c1ccccc1)C(Oc1nc(C)cc(C)n1)C(=O)O (stereo unspecified)	5.7% (inactive)
CC(CCc1ccccc1)NC(=O)COC(=O)c1ccc(F)cc1 (stereo unspecified)	-0.45% (inactive)
O=C(NC1=NCCS1)c1ccc(Cl)s1	-84.7% (inactive)
CC(=O)N1CCCc2cc(S(=O)(=O)N3CCCC(C(=O)N4CCN(c5cccc(Cl)c5)CC4)C3)ccc21 (stereo unspecified)	93% (active)
CSc1ccccc1NC(=O)c1ccc2c(c1)CCN2S(C)(=O)=O	-16.4% (inactive)
CC(=O)c1ccccc1NC(=O)CC1(CC(=O)O)CCCCC1	-24.1% (inactive)
O=C(N/N=C\c1ccc(Br)cc1)c1ccc(Cn2cccn2)o1	-11.5% (inactive)
COc1ccc(-c2ccc(C(=O)NCCN3CCOCC3)c3occc23)c(C)c1	12.3% (inactive)
CCN(CC)c1ccc(/C=N/Nc2nc(C)cc(C)n2)c(O)c1	89.4% (active)
COc1ccc(CN2CCOC2=O)cc1OC	15.9% (inactive)
C[C@H](NC(=O)c1[nH]cnc1C(=O)Nc1nccs1)c1ccccc1	-5.6% (inactive)
CC(C)(C)c1ccc(/C=C2\Oc3c(ccc(O)c3CN3CCN(CCO)CC3)C2=O)cc1	7.57% (inactive)
c1ccc(CNc2ncnc3[nH]ncc23)cc1	14.2% (inactive)
O=C(C=CC(=O)Nc1ccc(F)cc1F)Nc1ccc(F)cc1F	12.7% (inactive)
COC(=O)CN1C(=O)C(C)(C)Oc2ccc(C(=O)Nc3cccc(OC)c3)cc21	3.92% (inactive)
CCOC(=O)/C(=N\Nc1ccccc1[N+](=O)[O-])c1csc(Nc2ccccc2)n1	-7.96% (inactive)

SMILES	inhibition
CCNC(=S)N1CCN(c2ncccn2)CC1	-18.4% (inactive)
CC(c1ccco1)N(C(=O)c1ccc(S(=O)(=O)N2CCCCC2)cc1)c1ccccn1 (stereo unspecified)	13.4% (inactive)
Cc1cccc(C)c1NC(=O)CN1CCN(c2ccc(F)cc2)CC1	-13.2% (inactive)
Cc1cccc(NC(=O)CCN2CC(C)CC(C)C2)c1 (stereo unspecified)	15.6% (inactive)
CC1COC2C(O1)N(S(C)(=O)=O)CCN2S(C)(=O)=O (stereo unspecified)	1.27% (inactive)
COCCNS(=O)(=O)c1cc(Br)ccc1OC	-12.3% (inactive)
O=c1c2ccccc2nc2n1C(CSCc1cccc(C(F)(F)F)c1)CS2 (stereo unspecified)	92.5% (active)
COc1cccc(/C=N/Nc2ncc(C(F)(F)F)cc2Cl)c1O	89.9% (active)
Cc1cccc(NC(=O)Cn2cc(C(=O)c3ccco3)c3ccccc32)c1	76.4% (inactive)
CCCCN1CC(N2CCN(Cc3cccc(C)c3)CC2)CS1(=O)=O (stereo unspecified)	4.01% (inactive)
Cc1c(CC(=O)NCC(=O)NCC(=O)O)c(=O)oc2cc3oc4c(c3cc12)CCCC4	-25.9% (inactive)
Cc1nn(Cc2ccccc2Cl)c(C)c1NC(=O)Cn1nc([N+](=O)[O-])c(Cl)c1C	3.56% (inactive)
COc1ccc(CC(N)c2csc(NC(=O)Cc3ccccc3)n2)cc1 (stereo unspecified)	-16.8% (inactive)
Cc1cc(C)nc(S/C=C/C(=O)c2ccccc2)n1	95.6% (active)
C=CCSc1nc(N)cc(=O)[nH]1	15.2% (inactive)
Cc1noc(COc2ccccc2OCc2onc(C)c2Cl)c1Cl	9.9% (inactive)
COc1cc(SC)ccc1C(=O)Nc1nc(C)cs1	86.2% (active)
CC(C)N(C(=O)[C@H]1C[C@H](CC(=O)NC(C)(C)C)C(=O)N2CCc3c([nH]c4ccc(Cl)cc34)[C@]12C)C(C)C	26.9% (inactive)
CC(C)c1ccc(Cc2nnc(NCCCO)[nH]c2=O)cc1	7.96% (inactive)
CN(C)C=NC(=O)c1cccn1-c1ncc(C(F)(F)F)cc1Cl	-4.23% (inactive)
Cc1c(NC(=O)CSc2cccc3cccnc23)c(=O)n(-c2ccccc2)n1C	19.9% (inactive)
CCCn1c(=S)[nH]c2ccc(C(F)(F)F)cc21	-4.29% (inactive)
CCc1ccc(N2CC(O)=C(c3nc4ccccc4c(=O)[nH]3)C2=N)cc1	-17% (inactive)

SMILES	inhibition
CCOc1cc(/C=N/Nc2cc(C)nc3ccc(C)cc23)ccc1O	-7.54% (inactive)
O=C(CSc1cccc2cccnc12)N/N=C/c1cccnc1	20.8% (inactive)
Cc1csc(NC(=O)CSc2nc(=O)cc(N)n2-c2ccc(F)cc2)n1	-11% (inactive)
CC(=O)N1CCOc2ccc(S(=O)(=O)N3CCN(c4cccc(C(F)(F)F)c4)CC3)cc21	40.6% (inactive)
COc1ccc(S(=O)(=O)N2CCCCCC2)cc1NC(=O)Cc1ccc(OC)c(OC)c1	6.94% (inactive)
COc1ccc(CN2CCCC(CNC(=O)c3ccc(F)cc3)C2)cc1OC (stereo unspecified)	3.62% (inactive)
CCCN(CCC)CCNC(=O)c1cc2c(C)nc3ccccc3c2o1	24.7% (inactive)
N#Cc1c(-c2ccccc2)nc(SCc2cccc(C(F)(F)F)c2)[nH]c1=O	-18.7% (inactive)
CC12CCC(=O)C=C1CCC1C2C(O)CC2(C)C1CCC2(O)C(O)CO (stereo unspecified)	4.53% (inactive)
O=C(CCS(=O)(=O)c1ccccc1)NC1CCCC1	-23.2% (inactive)
CCc1nnc(NC(=O)CCN(c2ccc(C)cc2)S(=O)(=O)c2ccccc2)s1	-20.5% (inactive)
COc1ccccc1C(=O)Nc1ccnn1C1CCN(C(=O)C(C)(C)C)CC1	-5.61% (inactive)
CCn1nc(C)c(CNC(=O)C2CCC(=O)N(Cc3cccc(F)c3)C2)c1C (stereo unspecified)	-6.25% (inactive)
Cc1cc(=O)[nH]c(N/N=C/c2c(C)nn(-c3ccccc3Cl)c2Cl)n1	14.6% (inactive)
COc1cc(F)ccc1-c1cc(C(=O)NCC2CCCCC2)[nH]n1	-10.1% (inactive)
Cc1ccc(-n2c(=O)c(C#N)cc3c(=O)n4ccccc4nc32)cc1C	6.55% (inactive)
O=C1C=C(c2cc(C(F)(F)F)cc(C(F)(F)F)c2)C[C@@H](c2ccc3c(c2)OCO3)C1	15% (inactive)
COc1cc(NC(=S)N2CCCC(C)C2)cc(OC)c1OC (stereo unspecified)	-25.8% (inactive)
O=C(COC(=O)c1ccccc1SCC(=O)N1CCCC1)Nc1ccccc1OC(F)F	-12.8% (inactive)
COc1ccc(Cc2nnc(SC)[nH]c2=O)cc1	-14% (inactive)
Cc1cccc(-n2ncc(Cl)c(Cl)c2=O)c1	94.3% (active)
Cc1ccc2c(c1)N(C(=O)CCC(=O)N1CCc3ccccc3C1)CCO2	11.3% (inactive)
